PubChem BioAssay (EPA / NIEHS)
Inconclusive results are not listed. Some structures have more than one record in an assay (separate samples or runs), and their calls can disagree. The source made the active and inactive calls. The calls were made as follows, unless noted: active = hit-call score of the fitted dose curve at least 0.9, where 1 is the maximum; inconclusive = response in the unintended direction; inactive = score below 0.9.

Columns and labels:
[1] = read-out: glucuronosyltransferase (UGT1A1), UGT1A1 (gene 54658); test: CLD_UGT1A1_24hr: CellzDirect (CLD) Gene Expression Assay for glucuronosyltransferase (UGT1A1) at 24 hours (AID 2283696)
How it was run: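 UGT1A1 transcript induction was measured by quantitative nuclease protection assay (chemiluminescence) in human hepatocyte cultures 24 h after daily fresh dosing, with 0.2% DMSO as vehicle and baseline.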

[2] = read-out: Cytochrome P450 3A4 (Homo sapiens) (UniProt P08684); test: CLD_CYP3A4_48hr: CellzDirect (CLD) Gene Expression Assay for xenobiotic metabolism (CYP3A4) at 48 hours (AID 2283698)
How it was run: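 CYP3A4 induction read by qNPA chemiluminescence after 48 h, with fresh dosing solutions on consecutive days, in cultured human hepatocytes (two donors). Vehicle 0.2% DMSO as baseline; microscopy-based cytotoxicity annotated yes/no alongside data.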

[3] = read-out: Cytochrome P450 2C19 (Homo sapiens) (UniProt P33261); test: CLD_CYP2C19_48hr: CellzDirect (CLD) Gene Expression Assay for xenobiotic metabolism (CYP2C19) at 48 hours (AID 2283700);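 also: fitted upward so actives raise CYP2C19 mRNA above the 0.2% DMSO vehicle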
How it was run: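 CYP2C19 mRNA induction read by chemiluminescent quantitative nuclease protection assay after 48 h, with fresh compound added daily for two days to cultured human liver hepatocytes. Activity fitted upward against 0.2% DMSO vehicle.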

[4] = CLD_ACTIN_48hr: CellzDirect (CLD) Gene Expression Assay for Baseline Control (Actin) at 48 hours (AID 2283702)
How it was run: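 Background-control actin mRNA read by qNPA chemiluminescence at 48 h. Human hepatocyte cultures from two donors received fresh multi-concentration chemical doses daily for two days; 0.2% DMSO served as vehicle baseline.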

[5] = read-out: alkyl and aryl transferase (GSTA2), GSTA2 (gene 2939); test: CLD_GSTA2_48hr: CellzDirect (CLD) Gene Expression Assay for alkyl and aryl transferase (GSTA2) at 48 hours (AID 2283708);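 also: active means mRNA induction above DMSO vehicle baseline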
How it was run: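 GSTA2 mRNA quantified by qNPA chemiluminescence in human primary hepatocyte lysates after 48 h of daily fresh chemical dosing. Increases fitted against 0.2% DMSO vehicle baseline; cytotoxicity from morphology annotated yes/no.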

[6] = CEETOX_H295R_MTT_cell_viability: Viability Assessment in the CeeTox HT-H295R MTT Assay (AID 2283718; active = hit-call score of the fitted dose curve at least 0.9, where 1 is the maximum; inactive = score below 0.9;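 as to AC50: curve fitted both ways so AC50 may mark viability loss or gain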)
How it was run: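 Human H295R adrenal cells, prestimulated 48 h with 10 uM forskolin, were exposed 48 h to chemicals in 0.1% DMSO. Viability was measured in the same wells by MTT (0.5 mg/ml, 4 h, 37 C), absorbance 570/650 nm, as percent of controls.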

[7] = read-out: Cytochrome P450 2C9 (Homo sapiens) (UniProt P11712); test: CLD_CYP2C9_48hr: CellzDirect (CLD) Gene Expression Assay for xenobiotic metabolism (CYP2C9) at 48 hours (AID 2283701; active = hit-call score of the fitted dose curve at least 0.9, where 1 is the maximum; inactive = score below 0.9)
How it was run: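 mRNA level measured by quantitative nuclease protection (S1 digestion, chemiluminescent detection) in lysates of human primary hepatocytes exposed 48 h with daily re-dosing. Induction fitted positively versus 0.2% DMSO; morphology-based cytotoxicity flagged yes/no.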

[8] = read-out: Broad substrate specificity ATP-binding cassette transporter ABCG2 (Homo sapiens) (UniProt Q9UNQ0); test: CLD_ABCG2_48hr: CellzDirect (CLD) Gene Expression Assay for ABC Transporter (ABCG2) at 48 hours (AID 2283704);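 as to AC50: potency for induction of ABCG2 mRNA above the DMSO baseline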
How it was run: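 ABCG2 transcript measured at 48 h by quantitative nuclease protection (chemiluminescent) and fitted for increase relative to 0.2% DMSO. Hepatocyte cultures from separate donors got fresh compound daily over two days; morphology annotated cytotoxicity.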

[9] = STM_H9_OrnithineISnorm_perc: Stemina devTOX quickPredict H9 human embryonic stem cell (hESC)-based Assay for Ornithine (ORN) Metabolite Biomarker, Normalized (AID 2283712; active = hit-call score of the fitted dose curve at least 0.9, where 1 is the maximum; inactive = score below 0.9;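 also: ornithine released into spent medium during last day measured by mass spectrometry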)
How it was run: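 Metabolite endpoint from spent media of pluripotent H9 cells treated 72 h with daily re-feeding; ornithine measured by UPLC-HRMS against its 13C spike-in and referenced to the median 0.1% DMSO vehicle response.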

[10] = STM_H9_CystineISnorm_perc: Stemina devTOX quickPredict H9 human embryonic stem cell (hESC)-based Assay for Cystine (CYSS) Metabolite Biomarker, Normalized (AID 2283713; active = hit-call score of the fitted dose curve at least 0.9, where 1 is the maximum; inactive = score below 0.9)
How it was run: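 Normalized cystine level in conditioned medium from the final 24h of a 72h treatment of pluripotent H9 cells (daily media and compound renewal). Quantified by UPLC-HRMS with C13-labeled internal standard; scaled to median of 0.1% DMSO vehicle wells.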

[11] = STM_H9_OrnCyssISnorm_ratio: Stemina devTOX quickPredict H9 human embryonic stem cell (hESC)-based Assay for Ornithine (ORN):Cystine (CYSS) Ratio (AID 2283714)
How it was run: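 UPLC-HRMS of spent media: ORN/CYSS ratio of internal-standard-normalized percentages, DMSO (0.1%) baseline. Pluripotent H9 hESCs, 72h exposure, daily re-dosing with fresh media; last 24h media collected.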

[12] = read-out: glucuronosyltransferase (UGT1A1), UGT1A1 (gene 54658); test: CLD_UGT1A1_48hr: CellzDirect (CLD) Gene Expression Assay for glucuronosyltransferase (UGT1A1) at 48 hours (AID 2283709);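 also: actives increase expression relative to DMSO so potency refers to induction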
How it was run: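 Quantitative nuclease protection assay (chemiluminescent) for UGT1A1 mRNA at 48 h in human hepatocyte cultures from two donors, redosed daily with fresh solutions. Induction fitted relative to 0.2% DMSO; phase-contrast morphology annotated cytotoxicity.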

[13] = Tanguay_ZF_120hpf_ActivityScore_legacy: (Legacy) Oregon State University Tanguay Lab 120 Hour Post-fertilization zebrafish Assay Score for Activity (AID 2283742)
How it was run: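 Dechorionated 5D embryos, one per well, static exposure 6–120 hpf, 28C, sealed and dark; final DMSO 0.64% (vol/vol). Brightfield binary scoring of mortality plus 18 endpoints; gain-of-signal fit versus DMSO baseline.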

[14] = read-out: Glyceraldehyde-3-phosphate dehydrogenase (Homo sapiens) (UniProt P04406); test: CLD_GAPDH_48hr: CellzDirect (CLD) Gene Expression Assay for Baseline Control (Glyceraldehyde 3-phosphate dehydrogenase) at 48 hours (AID 2283706);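 also: active means higher GAPDH mRNA than DMSO vehicle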
How it was run: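 GAPDH baseline-control readout: qNPA chemiluminescent mRNA quantitation in human liver primary cells 48 h after daily dosing on two consecutive days, vehicle 0.2% DMSO; gain of signal fitted against DMSO, cytotoxicity flagged by phase-contrast morphology.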

[15] = read-out: xenobiotic metabolism (CYP1A1), CYP1A1 (gene 1543); test: CLD_CYP1A1_48hr: CellzDirect (CLD) Gene Expression Assay for xenobiotic metabolism (CYP1A1) at 48 hours (AID 2283705)
How it was run: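 CYP1A1 transcript measured by quantitative nuclease protection (chemiluminescent) 48 h after two daily treatments of human hepatocyte cultures, versus 0.2% DMSO. Morphology-based cytotoxicity flags accompany data; two donor preparations used.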

[16] = read-out: ABC Transporter (ABCB11), ABCB11 (gene 8647); test: CLD_ABCB11_48hr: CellzDirect (CLD) Gene Expression Assay for ABC Transporter (ABCB11) at 48 hours (AID 2283697)
How it was run: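 Induction of ABCB11 mRNA relative to 0.2% DMSO, measured at 48 h by qNPA chemiluminescence. Cultured human hepatocytes (two donors) received fresh dosing solutions at several concentrations on two consecutive days.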

[17] = read-out: Cytochrome P450 2B6 (Homo sapiens) (UniProt P20813); test: CLD_CYP2B6_48hr: CellzDirect (CLD) Gene Expression Assay for xenobiotic metabolism (CYP2B6) at 48 hours (AID 2283699);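 also: actives raise transcript level above DMSO so potency reflects induction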
How it was run: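 CYP2B6 transcript induction, read by quantitative nuclease protection (S1 digestion, chemiluminescent detection) 48 h after dosing, is fitted upward against 0.2% DMSO. Cultured human liver primary cells, two donor preparations, received fresh chemical daily over multiple concentrations.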

Measured: AC50

Chain of Cytochrome P450 3A4 (Homo sapiens) (P08684 whole entry, looked up): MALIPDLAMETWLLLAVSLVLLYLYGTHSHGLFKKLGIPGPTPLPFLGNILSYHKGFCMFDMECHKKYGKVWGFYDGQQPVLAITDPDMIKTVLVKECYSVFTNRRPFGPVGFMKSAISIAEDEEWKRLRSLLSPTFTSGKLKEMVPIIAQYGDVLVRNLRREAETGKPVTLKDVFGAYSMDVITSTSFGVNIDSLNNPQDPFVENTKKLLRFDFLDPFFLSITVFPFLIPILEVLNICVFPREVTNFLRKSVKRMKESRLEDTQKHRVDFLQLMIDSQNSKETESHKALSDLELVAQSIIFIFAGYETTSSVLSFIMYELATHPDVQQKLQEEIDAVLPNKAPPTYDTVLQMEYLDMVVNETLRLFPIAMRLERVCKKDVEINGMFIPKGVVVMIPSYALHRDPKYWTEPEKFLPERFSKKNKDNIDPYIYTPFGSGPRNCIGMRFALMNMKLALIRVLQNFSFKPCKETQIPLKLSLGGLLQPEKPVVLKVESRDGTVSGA
Chain of Cytochrome P450 2C19 (Homo sapiens) (P33261 whole entry, looked up): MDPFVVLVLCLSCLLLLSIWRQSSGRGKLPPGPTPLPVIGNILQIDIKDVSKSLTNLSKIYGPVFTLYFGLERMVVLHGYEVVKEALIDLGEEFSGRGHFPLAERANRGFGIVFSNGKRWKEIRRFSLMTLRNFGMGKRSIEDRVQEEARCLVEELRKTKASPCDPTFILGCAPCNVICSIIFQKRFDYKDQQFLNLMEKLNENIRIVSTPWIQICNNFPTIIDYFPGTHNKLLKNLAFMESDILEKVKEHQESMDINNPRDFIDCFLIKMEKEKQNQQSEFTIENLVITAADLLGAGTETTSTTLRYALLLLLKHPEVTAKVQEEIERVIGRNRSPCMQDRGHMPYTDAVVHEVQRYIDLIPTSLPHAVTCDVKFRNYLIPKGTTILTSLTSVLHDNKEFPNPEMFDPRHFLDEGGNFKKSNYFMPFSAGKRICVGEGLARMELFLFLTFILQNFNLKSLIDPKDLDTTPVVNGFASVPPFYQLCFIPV
Chain of Glyceraldehyde-3-phosphate dehydrogenase (Homo sapiens) (P04406 whole entry, looked up): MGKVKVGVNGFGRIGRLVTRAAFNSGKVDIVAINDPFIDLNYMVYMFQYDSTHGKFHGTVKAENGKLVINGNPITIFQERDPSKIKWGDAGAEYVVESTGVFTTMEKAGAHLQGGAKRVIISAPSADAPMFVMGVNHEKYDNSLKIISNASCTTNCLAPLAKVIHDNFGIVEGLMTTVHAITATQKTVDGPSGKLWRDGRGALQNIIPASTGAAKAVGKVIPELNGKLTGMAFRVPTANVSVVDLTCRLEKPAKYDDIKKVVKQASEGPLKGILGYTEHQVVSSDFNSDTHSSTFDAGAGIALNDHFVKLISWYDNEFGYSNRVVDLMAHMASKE
Chain of Broad substrate specificity ATP-binding cassette transporter ABCG2 (Homo sapiens) (Q9UNQ0 whole entry, looked up): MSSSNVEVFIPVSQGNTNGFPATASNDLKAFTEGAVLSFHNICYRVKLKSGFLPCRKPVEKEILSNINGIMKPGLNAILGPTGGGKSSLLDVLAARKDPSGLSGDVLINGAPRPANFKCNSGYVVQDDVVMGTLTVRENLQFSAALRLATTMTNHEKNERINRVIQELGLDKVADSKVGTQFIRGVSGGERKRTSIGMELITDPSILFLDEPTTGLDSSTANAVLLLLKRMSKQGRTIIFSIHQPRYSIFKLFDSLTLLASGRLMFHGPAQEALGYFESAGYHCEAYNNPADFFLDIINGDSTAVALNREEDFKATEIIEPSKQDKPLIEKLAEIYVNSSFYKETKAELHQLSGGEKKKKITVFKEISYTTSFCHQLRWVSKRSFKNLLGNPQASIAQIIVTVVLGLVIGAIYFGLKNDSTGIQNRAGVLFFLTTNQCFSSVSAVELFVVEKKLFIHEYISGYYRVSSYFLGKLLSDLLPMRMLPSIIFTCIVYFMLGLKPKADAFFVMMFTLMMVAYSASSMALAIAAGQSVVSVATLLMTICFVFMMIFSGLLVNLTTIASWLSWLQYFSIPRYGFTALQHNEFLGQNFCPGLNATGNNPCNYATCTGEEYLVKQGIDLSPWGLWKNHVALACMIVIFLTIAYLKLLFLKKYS

CCN(CC)C(=O)SCc1ccc(Cl)cc1
inactive: [1] | [3] | [4] | [5] | [6]
active: [2] 20 µM

CC(C)(C)C(O)/C(=C\c1ccc(Cl)cc1Cl)n1cncn1 (centres undefined)
active: [2] 1.9 µM | [8] 31.5 µM | [9] 69.4 µM | [10] 79.6 µM | [11] 74.4 µM
inactive: [1] | [7] | [5] | [6]

O=S1OCC2C(CO1)C1(Cl)C(Cl)=C(Cl)C2(Cl)C1(Cl)Cl (centres undefined)
inactive: [1] | [3] | [8] | [12]
active: [2] 9.22 µM | [9] 36.1 µM | [10] 82 µM | [11] 77.1 µM

CCC(C)Nc1c([N+](=O)[O-])cc(C(C)(C)C)cc1[N+](=O)[O-] (centres undefined)
inactive: [1] | [3] | [8] | [9] | [10] | [13]
active: [2] 2.7 µM | [5] 4.11 µM | [6] 46.9 µM

O=[N+]([O-])/N=C1\NCCN1Cc1ccc(Cl)nc1
inactive: [1] | [2] | [4] | [14] | [5] | [6]

CNC(=O)Oc1cccc(N=CN(C)C)c1
inactive: [1] | [4] | [15] | [14] | [5] | [6] | [13]

CCC(C)(C)C(=O)OC1=C(c2ccc(Cl)cc2Cl)C(=O)OC12CCCCC2
active: [2] 34.8 µM
inactive: [1] | [7] | [8] | [14] | [5] | [6]

CCOC1Oc2ccc(OS(C)(=O)=O)cc2C1(C)C (centres undefined)
active: [2] 5.87 µM | [9] 86.3 µM | [10] 83 µM | [11] 84.3 µM
inactive: [1] | [7] | [8] | [5]

CC(C)(C)C(O)C(Oc1ccc(Cl)cc1)n1cncn1 (centres undefined)
active: [1] 6.66 µM | [10] 20.4 µM | [11] 28.3 µM
inactive: [3] | [7] | [8] | [5] | [9] | [6]

CC(C)N(C(=O)COc1nnc(C(F)(F)F)s1)c1ccc(F)cc1
inactive: [1] | [4] | [8] | [14] | [5] | [6]
active: [2] 5.1 µM

COP(=S)(OC)Oc1ccc(SC)c(C)c1
inactive: [1] | [2] | [6]

CCCN(CCOc1c(Cl)cc(Cl)cc1Cl)C(=O)n1ccnc1
inactive: [14] | [5] | [6]
active: [2] 0.432 µM | [8] 35.4 µM | [6] 50 µM

ClC1C(Cl)C(Cl)C(Cl)C(Cl)C1Cl (centres undefined)
inactive: [1] | [7] | [8] | [5] | [6]

N#Cc1c(Cl)c(Cl)c(Cl)c(C#N)c1Cl
active: [2] 0.000914 µM | [17] 0.000962 µM
inactive: [16] | [3] | [4] | [8] | [14] | [5] | [6]
